From PubChem BioAssay (EPA / NIEHS)
Calls of active or inactive are those of the source. The calls were made as follows: active = hit-call score of the fitted dose curve at least 0.9, where 1 is the maximum; inactive = score below 0.9.

Experiments:
Conditions in all cases: mRNA level, 48 h; actives raise or lower the signal
[1] = read-out: matrix metalloproteinase-10 (MMP10), MMP10 (gene 4319); test: LTEA_HepaRG_MMP10: Life Technologies and Expression Analysis (LTEA) Assay for matrix metalloproteinase-10 (MMP10) using HepaRG (AID 2283517)
In short: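 Transcript levels come from Fluidigm qRT-PCR normalized to three housekeeping genes, with curves fitted bidirectionally against 0.5% DMSO. Human HepaRG cells were dosed for 48 hours at concentrations up to 100 uM.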

[2] = read-out: matrix metalloproteinase-3 (MMP3), MMP3 (gene 4314); test: LTEA_HepaRG_MMP3: Life Technologies and Expression Analysis (LTEA) Assay for matrix metalloproteinase-3 (MMP3) using HepaRG (AID 2283519)
In short: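 qRT-PCR read-out of MMP3 mRNA (normalised to three housekeeping genes) in HepaRG liver cells after 48 h chemical exposure; 8-point half-log series, top 100 uM, 0.5% DMSO vehicle. Bidirectional curve fitting against DMSO baseline.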

[3] = read-out: Nuclear factor NF-kappa-B p105 subunit (Homo sapiens) (UniProt P19838); test: LTEA_HepaRG_NFKB1: Life Technologies and Expression Analysis (LTEA) Assay for Nuclear Factor Kappa B Subunit 1 (NFKB1) using HepaRG (AID 2283521)
In short: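 NFKB1 transcript was measured by TaqMan qRT-PCR on Fluidigm arrays, normalised to three housekeeping genes and fitted in both directions against 0.5% DMSO. HepaRG cells were dosed in duplicate for 48 h in serum-free induction medium, eight half-log steps from 100 uM.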

[4] = read-out: Protein phosphatase 2A (PPP2R4), PTPA (gene 5524); test: LTEA_HepaRG_PPP2R4: Life Technologies and Expression Analysis (LTEA) Assay for Protein phosphatase 2A (PPP2R4) using HepaRG (AID 2283522)
In short: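 Expression was quantified by Fluidigm qRT-PCR normalised to three housekeeping genes after 48 h treatment. Human HepaRG cells received an 8-point series from 100 µM downward by half-logs, in duplicate with 0.5% DMSO vehicle and 1 mM phenobarbital as induction control.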

[5] = read-out: Phosphatase and tensin (PTEN), PTEN (gene 5728); test: LTEA_HepaRG_PTEN: Life Technologies and Expression Analysis (LTEA) Assay for Phosphatase and tensin (PTEN) using HepaRG (AID 2283523)
In short: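 HepaRG, 48 h exposure, 8-pt half-log series from 100 uM top, 0.5% DMSO vehicle, duplicates. Readout: Fluidigm qRT-PCR of PTEN transcript; housekeeping normalization (ACTB, GAPDH, POLR2A). Gain or loss fitted relative to DMSO baseline.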

[6] = read-out: solute carrier (SLC22A1), SLC22A1 (gene 6580); test: LTEA_HepaRG_SLC22A1: Life Technologies and Expression Analysis (LTEA) Assay for solute carrier (SLC22A1) using HepaRG (AID 2283524);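 as to AC50: differentiated human HepaRG liver cells in serum-free induction medium; TaqMan qRT-PCR normalized to ACTB GAPDH and POLR2A housekeeping genes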
In short: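 qRT-PCR readout (TaqMan, Fluidigm arrays) of SLC22A1 transcript, normalized to three housekeeping genes; bidirectional curve fit relative to 0.5% DMSO vehicle. Differentiated human HepaRG cells, 48 h chemical exposure, top concentration 100 uM, half-log steps, eight points.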

[7] = read-out: NAD(P)H dehydrogenase [quinone] 1 (NQO1), NQO1 (gene 1728); test: LTEA_HepaRG_NQO1: Life Technologies and Expression Analysis (LTEA) Assay for NAD(P)H dehydrogenase [quinone] 1 (NQO1) using HepaRG (AID 2283526)
In short: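 NQO1 transcript induction or loss measured by TaqMan qRT-PCR, referenced to three housekeeping genes and fitted bidirectionally against 0.5% DMSO. HepaRG cultures exposed 48 h, duplicate, eight-point half-log series, top 100 uM.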

MYC, MYC (gene 4609) = test: LTEA_HepaRG_MYC: Life Technologies and Expression Analysis (LTEA) Assay for MYC using HepaRG (AID 2283518)
In short: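 Expression changes were scored by TaqMan qRT-PCR with ACTB, GAPDH and POLR2A normalization. Cultures in serum-free induction medium received duplicate 8-point concentration series, highest 100 uM, for 48 h; DMSO (0.5%) served as baseline.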

[8] = read-out: Paternally Expressed 10 (PEG10), PEG10 (gene 23089); test: LTEA_HepaRG_PEG10: Life Technologies and Expression Analysis (LTEA) Assay for Paternally Expressed 10 (PEG10) using HepaRG (AID 2283520);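 as to AC50: differentiated HepaRG human liver cells in serum-free induction medium with 0.5% DMSO; PEG10 transcript by qRT-PCR normalised to ACTB GAPDH and POLR2A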
In short: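 PEG10 transcript measured by Fluidigm qRT-PCR, normalized to three housekeeping genes, in HepaRG cells treated 48 h (highest 100 uM, half-log steps, 0.5% DMSO vehicle). Cells plated 48 h before switching to serum-free induction medium.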

[9] = read-out: Pyruvate Dehydrogenase Kinase 4 (PDK4), PDK4 (gene 5166); test: LTEA_HepaRG_PDK4: Life Technologies and Expression Analysis (LTEA) Assay for Pyruvate Dehydrogenase Kinase 4 (PDK4) using HepaRG (AID 2283525)
In short: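 HepaRG (human liver line), 48 h chemical exposure, 8-pt half-log CRC top 100 uM, 0.5% DMSO vehicle, duplicates. Readout: TaqMan qRT-PCR of PDK4 mRNA, housekeeping-normalized; gain/loss fit relative to DMSO baseline.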

Measured: AC50

Sequence of Nuclear factor NF-kappa-B p105 subunit (Homo sapiens) (P19838 whole entry, looked up): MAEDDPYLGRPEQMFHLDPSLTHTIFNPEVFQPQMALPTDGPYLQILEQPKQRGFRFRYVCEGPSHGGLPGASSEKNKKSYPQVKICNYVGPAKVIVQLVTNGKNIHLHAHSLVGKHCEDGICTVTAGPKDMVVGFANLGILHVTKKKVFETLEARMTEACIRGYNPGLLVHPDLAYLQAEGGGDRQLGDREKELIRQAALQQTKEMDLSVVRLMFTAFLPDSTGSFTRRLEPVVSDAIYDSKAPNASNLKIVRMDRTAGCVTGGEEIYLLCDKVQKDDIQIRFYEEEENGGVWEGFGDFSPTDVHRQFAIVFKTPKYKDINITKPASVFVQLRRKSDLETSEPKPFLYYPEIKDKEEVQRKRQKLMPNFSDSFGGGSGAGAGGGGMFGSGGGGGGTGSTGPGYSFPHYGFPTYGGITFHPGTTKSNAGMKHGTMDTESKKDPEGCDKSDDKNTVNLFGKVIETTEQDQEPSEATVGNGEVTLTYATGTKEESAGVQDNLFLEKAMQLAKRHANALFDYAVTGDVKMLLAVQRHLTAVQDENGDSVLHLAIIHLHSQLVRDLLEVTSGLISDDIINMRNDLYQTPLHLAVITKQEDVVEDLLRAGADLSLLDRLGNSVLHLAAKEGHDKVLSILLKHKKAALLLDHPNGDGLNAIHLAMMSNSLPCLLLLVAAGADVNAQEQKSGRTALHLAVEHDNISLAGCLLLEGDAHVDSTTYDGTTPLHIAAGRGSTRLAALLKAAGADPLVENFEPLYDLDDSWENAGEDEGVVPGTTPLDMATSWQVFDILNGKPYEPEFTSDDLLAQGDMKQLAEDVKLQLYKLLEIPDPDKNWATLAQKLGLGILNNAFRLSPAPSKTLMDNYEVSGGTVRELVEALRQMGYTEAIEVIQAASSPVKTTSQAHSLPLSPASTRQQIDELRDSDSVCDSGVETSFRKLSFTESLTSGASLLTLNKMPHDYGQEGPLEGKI

CC(C)[C@H](C(=O)O[C@H](C#N)c1cccc(Oc2ccccc2)c1)c1ccc(Cl)cc1
active: [2] 50 µM
not listed: MYC, MYC (gene 4609) | [8] | [9]
inactive: all other assays above

CCCCN(CC)c1c([N+](=O)[O-])cc(C(F)(F)F)cc1[N+](=O)[O-]
not listed: MYC, MYC (gene 4609) | [8] | [9]
inactive: all other assays above

CCCCOC(=O)c1ccccc1C(=O)O
not listed: [1] | [9]
inactive: all other assays above

CCOC(=O)CC(SP(=O)(OC)OC)C(=O)OCC (centres undefined)
not listed: [1] | [9]
inactive: all other assays above

O=C(O)c1cc(Oc2ccc(C(F)(F)F)cc2Cl)ccc1[N+](=O)[O-]
active: [8] 50 µM
not listed: [5] | MYC, MYC (gene 4609) | [9]
inactive: all other assays above

COc1ccc(C(=CC(=O)N2CCOCC2)c2ccc(Cl)cc2)cc1OC
not listed: MYC, MYC (gene 4609) | [8] | [9]
inactive: all other assays above

CCCOCC(=Nc1ccc(Cl)cc1C(F)(F)F)n1ccnc1
active: [1] 78.7 µM | MYC, MYC (gene 4609) 50 µM | [2] 84.3 µM | [4] 80.7 µM | [5] 81.8 µM | [6] 21.4 µM
inactive: [3] | [7]

CN(C)C(=O)Nc1cccc(C(F)(F)F)c1
active: [2] 82.7 µM
not listed: MYC, MYC (gene 4609)
inactive: all other assays above

CCOP(=S)(Oc1cnc(C(C)(C)C)nc1)OC(C)C (centres undefined)
active: [8] 13.3 µM | [9] 1.35 µM
not listed: [1]
inactive: all other assays above

CCC(CC)Nc1c([N+](=O)[O-])cc(C)c(C)c1[N+](=O)[O-]
not listed: MYC, MYC (gene 4609) | [8]
inactive: all other assays above

CSC1=N[C@@](C)(c2ccccc2)C(=O)N1Nc1ccccc1
inactive: [1] | [2] | [4] | [5] | [7]
active: [8] 20.1 µM | [6] 34.2 µM

O=[N+]([O-])c1cc(C(F)(F)F)c(Cl)c([N+](=O)[O-])c1Nc1ncc(C(F)(F)F)cc1Cl
inactive: [3] | [7]
active: [1] 24.8 µM | [2] 25 µM | [8] 49.2 µM | [4] 65.2 µM | [5] 59.8 µM | [6] 17.8 µM | [9] 34 µM

CCOP(=S)(OCC)Oc1ccc([N+](=O)[O-])cc1
not listed: [8]
inactive: all other assays above

Nc1nc(N)nc(NC2CC2)n1
not listed: [9]
inactive: all other assays above

CCOC(=O)COc1cc(-c2nn(C)c(OC(F)F)c2Cl)c(F)cc1Cl
not listed: MYC, MYC (gene 4609) | [8]
inactive: all other assays above

CN(C)NC(=O)CCC(=O)O
not listed: [8] | [9]
inactive: all other assays above

CSc1nc(NC(C)C)nc(NC(C)C)n1
active: [6] 34.4 µM
not listed: [3] | MYC, MYC (gene 4609) | [8]
inactive: all other assays above

CCc1cccc(CC)c1N(COC)C(=O)CCl
not listed: MYC, MYC (gene 4609) | [8] | [9]
inactive: all other assays above

CN1COCN(Cc2cnc(Cl)s2)C1=N[N+](=O)[O-]
inactive: all assays above

N#CSCSC#N
active: [1] 83 µM | [6] 74.2 µM
not listed: MYC, MYC (gene 4609) | [8]
inactive: all other assays above

CC(C1CC1)C(O)(Cn1cncn1)c1ccc(Cl)cc1 (centres undefined)
active: [6] 66.9 µM
not listed: [2] | [8] | [9]
inactive: all other assays above

CCOP(=S)(OCC)OC(Cl)C(Cl)(Cl)Cl (centres undefined)
not listed: [8]
inactive: all other assays above

CCOP(=O)(OCC)Oc1cc(C)nc(C(C)C)n1
not listed: [3] | MYC, MYC (gene 4609) | [9]
inactive: all other assays above

COP(=O)(NC(C)=O)SC (centres undefined)
not listed: [3] | MYC, MYC (gene 4609)
inactive: all other assays above

CCOP(=S)(OCC)SCCSCC
inactive: all assays above

CCCSP(=O)(OCC)SCCC
active: [6] 10.2 µM
inactive: [1] | [2] | [4] | [5] | [7]

Nc1c(Cl)cc([N+](=O)[O-])cc1Cl
active: MYC, MYC (gene 4609) 12.3 µM | [8] 36.7 µM | [3] 12.2 µM | [4] 50 µM | [5] 4.24 µM | [6] 60.8 µM
inactive: [2] | [7]

CCOP(=S)(OCC)Oc1cc(C)nc(C(C)C)n1
not listed: MYC, MYC (gene 4609) | [8] | [9]
inactive: all other assays above

CCCCOC(=O)[C@@H](C)Oc1ccc(Oc2ccc(C#N)cc2F)cc1
active: [9] 49.8 µM
not listed: [1]
inactive: all other assays above

S=C1NCCN1
not listed: [1] | [9]
inactive: all other assays above

Cc1nn(-c2cc(NS(C)(=O)=O)c(Cl)cc2Cl)c(=O)n1C(F)F
not listed: [3] | [8] | [9]
inactive: all other assays above

COP(=O)(OC)OC(Br)C(Cl)(Cl)Br (centres undefined)
active: [7] 21.1 µM
inactive: [1] | [2] | [4] | [5] | [6]

Cc1ccn2nc(S(=O)(=O)Nc3c(F)cccc3F)nc2n1
not listed: [3] | MYC, MYC (gene 4609) | [9]
inactive: all other assays above
